From the supplement of paper PMC11001985

What follows are targets tested with C#CCNC(=O)CCSSCCC(=O)NCCc1ccc(C=O)c(C=O)c1 (assay: lysine labeling ratio R10:1 (500 µM / 50 µM probe), SILAC-ABPP in living cells; higher = lower intrinsic lysine reactivity toward the probe, active = 2 or less). Conditions: HeLa; probe concentrations 500 vs 50 µM.
How it was run: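 The two probe levels, 50 µM and 500 µM, of an alkyne-tagged, disulfide-linked lysine probe were applied to living light and heavy SILAC HeLa cells in PBS at room temperature, and the labels were run in both forward and reverse orientation. Mixed lysates underwent biotin-azide click chemistry, trypsin digestion, neutravidin capture, DTT release and alkylation before LC-MS/MS on a TIMS-TOF Pro. R is the filtered median high-probe/low-probe MS1 peptide ratio for each lysine, summarised as the median over forward and reverse replicates. Nothing above 20 is reported; such values are set to 20.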

UniProt P32004, sequence (P32004 whole entry): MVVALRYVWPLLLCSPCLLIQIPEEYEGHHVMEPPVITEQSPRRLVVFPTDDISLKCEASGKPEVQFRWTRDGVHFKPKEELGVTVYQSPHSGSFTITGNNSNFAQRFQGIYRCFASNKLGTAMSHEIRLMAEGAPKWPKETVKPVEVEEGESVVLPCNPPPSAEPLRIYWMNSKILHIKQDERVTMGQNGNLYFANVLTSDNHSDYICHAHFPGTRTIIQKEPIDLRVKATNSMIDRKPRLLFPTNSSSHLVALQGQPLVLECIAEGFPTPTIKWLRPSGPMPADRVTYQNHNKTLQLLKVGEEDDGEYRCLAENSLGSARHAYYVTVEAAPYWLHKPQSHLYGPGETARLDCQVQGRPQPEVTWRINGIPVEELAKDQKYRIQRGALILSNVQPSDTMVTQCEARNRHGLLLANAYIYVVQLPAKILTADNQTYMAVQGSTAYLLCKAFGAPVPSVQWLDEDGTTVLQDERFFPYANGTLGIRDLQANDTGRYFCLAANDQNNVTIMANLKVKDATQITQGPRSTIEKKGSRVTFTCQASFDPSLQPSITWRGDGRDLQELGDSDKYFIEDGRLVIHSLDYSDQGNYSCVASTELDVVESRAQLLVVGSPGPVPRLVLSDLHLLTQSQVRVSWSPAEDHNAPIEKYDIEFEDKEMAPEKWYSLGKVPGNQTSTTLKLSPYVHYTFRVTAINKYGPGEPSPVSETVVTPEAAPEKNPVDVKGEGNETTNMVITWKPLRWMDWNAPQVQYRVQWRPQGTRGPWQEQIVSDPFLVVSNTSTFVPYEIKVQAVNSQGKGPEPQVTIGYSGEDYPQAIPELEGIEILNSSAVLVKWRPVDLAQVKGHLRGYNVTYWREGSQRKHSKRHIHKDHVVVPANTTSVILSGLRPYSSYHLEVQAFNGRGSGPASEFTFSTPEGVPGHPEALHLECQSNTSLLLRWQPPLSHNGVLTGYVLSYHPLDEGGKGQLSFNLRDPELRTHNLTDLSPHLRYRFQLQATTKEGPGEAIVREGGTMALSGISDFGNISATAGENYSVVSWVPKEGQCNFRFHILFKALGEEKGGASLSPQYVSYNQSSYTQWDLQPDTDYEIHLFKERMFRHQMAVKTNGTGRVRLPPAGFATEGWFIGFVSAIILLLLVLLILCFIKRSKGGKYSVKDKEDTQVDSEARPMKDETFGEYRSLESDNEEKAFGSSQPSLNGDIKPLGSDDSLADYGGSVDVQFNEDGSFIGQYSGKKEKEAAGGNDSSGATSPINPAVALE
UniProt P05556, sequence (P05556 whole entry): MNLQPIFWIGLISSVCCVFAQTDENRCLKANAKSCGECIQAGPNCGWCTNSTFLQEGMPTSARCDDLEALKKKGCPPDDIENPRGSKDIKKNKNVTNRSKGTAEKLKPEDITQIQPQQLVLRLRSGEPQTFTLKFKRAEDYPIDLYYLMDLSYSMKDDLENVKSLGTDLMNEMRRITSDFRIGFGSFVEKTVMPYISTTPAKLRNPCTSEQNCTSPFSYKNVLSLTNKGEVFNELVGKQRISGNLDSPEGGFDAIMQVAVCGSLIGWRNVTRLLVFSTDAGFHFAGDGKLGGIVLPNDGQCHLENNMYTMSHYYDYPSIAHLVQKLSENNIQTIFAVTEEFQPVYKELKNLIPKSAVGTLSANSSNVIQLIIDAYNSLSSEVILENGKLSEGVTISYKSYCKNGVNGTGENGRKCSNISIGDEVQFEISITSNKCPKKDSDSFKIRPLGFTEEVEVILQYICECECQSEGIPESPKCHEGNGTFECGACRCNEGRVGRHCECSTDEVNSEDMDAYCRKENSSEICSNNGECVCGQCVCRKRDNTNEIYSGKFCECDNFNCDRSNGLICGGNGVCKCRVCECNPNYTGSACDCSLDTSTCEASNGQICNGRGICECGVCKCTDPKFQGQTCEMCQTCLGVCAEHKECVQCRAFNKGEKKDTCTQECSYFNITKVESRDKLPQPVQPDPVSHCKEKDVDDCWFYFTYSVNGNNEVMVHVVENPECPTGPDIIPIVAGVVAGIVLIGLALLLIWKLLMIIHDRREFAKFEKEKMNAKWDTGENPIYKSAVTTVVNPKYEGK
UniProt Q9NYQ6, sequence (Q9NYQ6 whole entry): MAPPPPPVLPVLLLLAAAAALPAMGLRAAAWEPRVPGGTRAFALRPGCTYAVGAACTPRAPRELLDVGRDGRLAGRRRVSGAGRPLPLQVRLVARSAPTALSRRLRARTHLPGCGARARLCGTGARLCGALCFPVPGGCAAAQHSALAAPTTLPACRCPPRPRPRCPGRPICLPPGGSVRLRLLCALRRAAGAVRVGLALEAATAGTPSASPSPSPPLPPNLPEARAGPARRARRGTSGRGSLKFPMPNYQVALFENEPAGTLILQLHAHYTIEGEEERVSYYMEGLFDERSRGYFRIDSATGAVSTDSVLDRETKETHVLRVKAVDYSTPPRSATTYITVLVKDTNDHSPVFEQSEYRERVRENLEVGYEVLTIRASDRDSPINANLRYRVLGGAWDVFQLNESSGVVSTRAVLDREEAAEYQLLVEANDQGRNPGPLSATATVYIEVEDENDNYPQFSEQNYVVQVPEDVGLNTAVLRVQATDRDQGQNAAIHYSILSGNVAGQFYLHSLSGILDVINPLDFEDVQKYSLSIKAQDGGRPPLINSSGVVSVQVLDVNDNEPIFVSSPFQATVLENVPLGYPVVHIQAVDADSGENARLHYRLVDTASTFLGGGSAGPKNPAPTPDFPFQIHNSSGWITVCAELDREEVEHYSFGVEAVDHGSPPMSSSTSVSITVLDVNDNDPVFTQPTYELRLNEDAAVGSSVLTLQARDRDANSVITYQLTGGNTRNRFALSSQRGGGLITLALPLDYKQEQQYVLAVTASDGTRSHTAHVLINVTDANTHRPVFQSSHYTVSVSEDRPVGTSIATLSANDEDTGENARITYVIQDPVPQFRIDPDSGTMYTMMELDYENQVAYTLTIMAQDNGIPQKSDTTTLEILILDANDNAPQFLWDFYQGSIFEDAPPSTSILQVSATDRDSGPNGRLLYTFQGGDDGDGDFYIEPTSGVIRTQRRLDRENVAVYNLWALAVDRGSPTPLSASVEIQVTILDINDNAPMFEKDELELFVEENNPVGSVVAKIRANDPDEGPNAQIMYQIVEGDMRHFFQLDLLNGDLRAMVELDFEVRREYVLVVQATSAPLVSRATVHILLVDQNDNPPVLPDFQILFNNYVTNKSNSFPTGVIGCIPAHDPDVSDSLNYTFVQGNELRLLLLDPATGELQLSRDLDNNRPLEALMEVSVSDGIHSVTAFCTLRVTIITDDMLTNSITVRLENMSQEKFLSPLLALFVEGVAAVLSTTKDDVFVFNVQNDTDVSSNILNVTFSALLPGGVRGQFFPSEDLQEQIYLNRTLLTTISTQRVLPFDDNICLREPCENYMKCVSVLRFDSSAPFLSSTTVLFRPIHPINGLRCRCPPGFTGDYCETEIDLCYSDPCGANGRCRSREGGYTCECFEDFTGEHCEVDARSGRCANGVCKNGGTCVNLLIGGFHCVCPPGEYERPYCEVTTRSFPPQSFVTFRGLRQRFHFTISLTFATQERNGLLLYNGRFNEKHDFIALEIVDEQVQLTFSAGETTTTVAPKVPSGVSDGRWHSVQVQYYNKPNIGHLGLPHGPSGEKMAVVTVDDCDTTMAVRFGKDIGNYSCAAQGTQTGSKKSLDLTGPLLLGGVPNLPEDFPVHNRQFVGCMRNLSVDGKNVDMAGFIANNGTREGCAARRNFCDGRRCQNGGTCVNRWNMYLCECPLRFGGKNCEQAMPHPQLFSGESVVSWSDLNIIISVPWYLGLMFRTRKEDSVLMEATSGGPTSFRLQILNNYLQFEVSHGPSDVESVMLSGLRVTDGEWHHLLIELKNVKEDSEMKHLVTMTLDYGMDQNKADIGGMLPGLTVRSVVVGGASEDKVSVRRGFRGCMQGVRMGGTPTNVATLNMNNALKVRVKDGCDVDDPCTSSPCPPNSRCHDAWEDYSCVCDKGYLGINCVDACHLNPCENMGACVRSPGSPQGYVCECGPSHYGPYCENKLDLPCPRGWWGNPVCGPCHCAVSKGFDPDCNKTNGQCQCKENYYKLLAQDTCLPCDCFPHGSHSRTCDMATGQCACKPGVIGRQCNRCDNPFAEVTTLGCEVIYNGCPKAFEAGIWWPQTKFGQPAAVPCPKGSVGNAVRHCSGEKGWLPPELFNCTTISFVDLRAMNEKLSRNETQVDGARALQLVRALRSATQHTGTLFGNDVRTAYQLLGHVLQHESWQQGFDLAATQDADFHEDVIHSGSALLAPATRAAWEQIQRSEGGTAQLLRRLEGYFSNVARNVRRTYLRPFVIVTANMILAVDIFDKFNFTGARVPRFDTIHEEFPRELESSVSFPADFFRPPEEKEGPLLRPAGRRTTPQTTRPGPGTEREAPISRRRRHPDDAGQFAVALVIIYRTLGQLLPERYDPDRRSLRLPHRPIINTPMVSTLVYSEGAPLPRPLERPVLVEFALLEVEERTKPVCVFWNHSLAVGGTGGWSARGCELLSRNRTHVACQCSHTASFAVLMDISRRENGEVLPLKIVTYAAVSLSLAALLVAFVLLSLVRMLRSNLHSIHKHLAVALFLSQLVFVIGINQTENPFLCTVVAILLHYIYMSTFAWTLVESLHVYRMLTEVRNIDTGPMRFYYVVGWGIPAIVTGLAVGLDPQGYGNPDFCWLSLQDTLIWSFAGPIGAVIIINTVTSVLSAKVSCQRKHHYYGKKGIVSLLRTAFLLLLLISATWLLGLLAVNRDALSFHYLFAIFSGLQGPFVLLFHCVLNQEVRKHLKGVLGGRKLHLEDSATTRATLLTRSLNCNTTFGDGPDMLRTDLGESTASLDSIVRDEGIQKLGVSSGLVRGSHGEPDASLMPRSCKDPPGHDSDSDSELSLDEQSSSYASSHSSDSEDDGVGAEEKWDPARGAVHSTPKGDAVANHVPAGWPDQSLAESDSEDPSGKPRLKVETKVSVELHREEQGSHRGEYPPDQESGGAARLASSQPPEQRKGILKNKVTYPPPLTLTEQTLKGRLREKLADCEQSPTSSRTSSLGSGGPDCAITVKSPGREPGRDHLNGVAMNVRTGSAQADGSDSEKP

| Target | lysine labeling ratio R10:1 |
| --- | --- |
| FKBP4 (lysine site: K181) (UniProt Q02790) | 1.43 (active) |
| LAMA5 (lysine site: K2451) (UniProt O15230) | 3.17 (inactive) |
| BTN2A1 (lysine site: K101) (UniProt Q7KYR7) | 2.46 (inactive) |
| UniProt Q00341 (lysine site: K510) | 0.655 (active) |
| IGF2R (lysine site: K1230) (UniProt P11717) | 1.74 (active) |
| LDHB (lysine site: K156) (UniProt P07195) | 6.77 (inactive) |
| SLC25A5 (lysine site: K147) (UniProt P05141) | 4.57 (inactive) |
| ITGB1 (lysine site: K136) (UniProt P05556) | 1.75 (active) |
| LRP1 (lysine site: K458) (UniProt Q07954) | 2.56 (inactive) |
| FLNA (lysine site: K2473) (UniProt P21333) | 3.58 (inactive) |
| VAT1 (lysine site: K391) (UniProt Q99536) | 2.03 (inactive) |
| BPTF (lysine site: K609) (UniProt Q12830) | 8.91 (inactive) |
| PEBP1 (lysine site: K187) (UniProt P30086) | 2.64 (inactive) |
| DSTN (lysine site: K78) (UniProt P60981) | 1.54 (active) |
| FOLR1 (lysine site: K44) (UniProt P15328) | 1.8 (active) |
| VDAC1 (lysine site: K201) (UniProt P21796) | 3.77 (inactive) |
| UniProt Q99623 (lysine site: K216) | 2.79 (inactive) |
| GANAB (lysine site: K191) (UniProt Q14697) | 4.19 (inactive) |
| FAT1 (lysine site: K3783) (UniProt Q14517) | 1.6 (active) |
| PFN1 (lysine site: K70) (UniProt P07737) | 2.2 (inactive) |

| Target | lysine labeling ratio R10:1 |
| --- | --- |
| CHST14 (lysine site: K226) (UniProt Q8NCH0) | 1.36 (active) |
| HSP90B1 (lysine site: K733) (UniProt P14625) | 3.26 (inactive) |
| UniProt P60866 (lysine site: K67) | 2 (inactive) |
| FLNB (lysine site: K1780) (UniProt O75369) | 2.69 (inactive) |
| GAPDH (lysine site: K227) (UniProt P04406) | 1.76 (active) |
| ITGAV (lysine site: K718) (UniProt P06756) | 2.95 (inactive) |
| ARHGDIA (lysine site: K178) (UniProt P52565) | 3.53 (inactive) |
| UniProt Q9NYQ6 (lysine site: K2118) | 2.31 (inactive) |
| UniProt Q15149 (lysine site: K1725) | 1.57 (active) |
| AHNAK (lysine site: K563) (UniProt Q09666) | 2.5 (inactive) |
| UniProt P05187 (lysine site: K84) | 1.24 (active) |
| SPTBN2 (lysine site: K1874) (UniProt O15020) | 5.9 (inactive) |
| MCAM (lysine site: K398) (UniProt P43121) | 5.61 (inactive) |
| UniProt Q99653 (lysine site: K188) | 1.18 (active) |
| UniProt P62873 (lysine site: K15) | 3.12 (inactive) |
| UniProt Q86V81 (lysine site: K235) | 2.42 (inactive) |
| GALNT2 (lysine site: K103) (UniProt Q10471) | 2.75 (inactive) |
| BCAP31 (lysine site: K176) (UniProt P51572) | 0.745 (active) |
| WNT5A (lysine site: K283) (UniProt P41221) | 3.04 (inactive) |
| L1CAM (lysine site: K230) (UniProt P32004) | 5.86 (inactive) |
